# Results as given in PubChem BioAssay (Tox21).
# Records with an inconclusive call do not appear. Entries that show only a call come without a potency. Unmarked numbers belong to inactive results. Activity calls are given as the source filed them. Unless noted, calls come from the whole dose curve; as a rule, active = well fitted curve in the direction sought with a large enough effect in the repeat runs; inconclusive = weak or mixed curves; inactive = no such curve, though single readings can be large; an effect the other way counts as inactive or inconclusive.
# Assays:
# [1] = qHTS assay to identify small molecule antagonists of the retinoid acid receptor (RAR) signaling pathway - cell viability counter screen (AID 1159551); note: nearly all actives have a fitted effect of over 35% in size; note: potency is the fitted concentration of half-maximal effect
# Outline: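 Following overnight attachment, C3RL4 reporter cells received DMSO-dissolved compounds and then retinol (1 uM final). Six hours later at 37 C, ATP content was measured by CellTiter-Glo luminescence.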
# [2] = qHTS assay to identify small molecule antagonists of the retinoic acid receptor (RAR) signaling pathway (AID 1159552; note: nearly all actives have a fitted effect of over 50% in size; note: potency is the fitted concentration of half-maximal effect)
# Outline: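 Overnight-plated C3RL4 reporter cells get compound, then retinol to 1 uM final; plates sit 6 hr at 37 C, 5% CO2. A luciferase reagent is added and light output recorded after 30 min at room temperature.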
# [3] = qHTS assay to identify small molecule agonists of the retinoic acid receptor (RAR) signaling pathway (AID 1159553)
# Outline: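 Cell line C3RL4, RARE luciferase reporter. Treatment: compounds in DMSO, 6 hr, 37 C, 5% CO2, after overnight plating. Detection: luminescence, 30 min RT after reagent.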
# [4] = qHTS assay to identify small molecule agonists of the estrogen related receptor (ERR) signaling pathway (AID 1224820)
# Outline: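 ERR reporter cell line (from NTP), 2,000 cells/well, incubated 6 h before compound addition, then 18 h at 37 C. Luminescence measured 30 min after One-Glo reagent at room temperature.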
# [5] = system: estrogen-related receptor alpha (ERRalpha) with PGC-1alpha coactivator, human; assay: qHTS assay to identify small molecule antagonists of the estrogen related receptor signaling pathway with the pleiotropic PPARgamma coactivator (PGC) (AID 1224821; calls by dose curve;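 note: series mostly up to about 46 µM; lower luminescence signal means antagonism of PGC/ERR signalling; nearly all actives have a fitted effect of over 50% in size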)
# Outline: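 PGC/ERR reporter cell line, plated 6 h before compound addition, then exposed 18 h at 37 °C. Luciferase activity read by luminescence 30 min after One-Glo addition; decrease indicates antagonism.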
# [6] = qHTS assay to identify small molecule antagonists of the estrogen related receptor signaling pathway with the pleiotropic PPARgamma coactivator (PGC) cell viability counter screen (AID 1224822;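 note: series mostly up to about 46 µM; viability read after 17.5 h compound exposure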)
# Outline: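 qHTS format, DMSO compound stocks pin-transferred onto PGC/ERR cells 6 h after plating; 17.5 h exposure at 37 C, then CellTiter-Fluor fluorescence.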
# [7] = qHTS assay to identify small molecule agonists of the estrogen related receptor signaling pathway with the pleiotropic PPARgamma coactivator (PGC) (AID 1224823)
# Outline: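 PGC/ERR reporter cells seeded 6 h, then exposed to compounds (23 nL in DMSO) for 18 h at 37 C. One-Glo luciferase luminescence read after 30 min at room temperature.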
# [8] = qHTS assay to identify small molecule antagonists of the estrogen related receptor (ERR) signaling pathway from Tox21 library - cell viability counter screen (AID 1224834); note: nearly all actives have a fitted effect of over 30% in size; note: potency is the fitted concentration of half-maximal effect
# Outline: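 Viability readout (CellTiter-Fluor fluorescence, 30 min at 37 C) multiplexed with the ERR assay; cells treated 17.5 h at 37 C with compounds delivered in DMSO.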
# [9] = target: Luciferin 4-monooxygenase (Photinus pyralis) (UniProt P08659); assay: qHTS assay to identify small molecule inhibitors of firefly luciferase (AID 1224835); note: nearly all actives have a fitted effect of over 25% in size; note: potency is the fitted concentration of half-maximal effect
# Sequence of Luciferin 4-monooxygenase (Photinus pyralis) (P08659 whole entry, looked up): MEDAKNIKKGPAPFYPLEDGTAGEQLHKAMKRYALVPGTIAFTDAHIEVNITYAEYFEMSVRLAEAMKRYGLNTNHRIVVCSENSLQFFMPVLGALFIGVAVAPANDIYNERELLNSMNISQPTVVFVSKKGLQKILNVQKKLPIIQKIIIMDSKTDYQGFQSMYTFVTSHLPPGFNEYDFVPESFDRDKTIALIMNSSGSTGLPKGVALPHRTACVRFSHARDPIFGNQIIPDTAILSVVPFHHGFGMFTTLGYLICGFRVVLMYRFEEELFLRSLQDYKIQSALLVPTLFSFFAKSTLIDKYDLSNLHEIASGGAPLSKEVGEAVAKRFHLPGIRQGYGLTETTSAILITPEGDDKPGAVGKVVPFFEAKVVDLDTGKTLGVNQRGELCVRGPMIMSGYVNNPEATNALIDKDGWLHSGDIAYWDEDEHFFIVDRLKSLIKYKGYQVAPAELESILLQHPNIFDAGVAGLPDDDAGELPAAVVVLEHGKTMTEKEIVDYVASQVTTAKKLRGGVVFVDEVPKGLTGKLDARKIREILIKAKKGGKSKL
# Outline: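 Biochemical qHTS: compounds run as interplate titrations against purified firefly enzyme, with D-luciferin and ATP each at its KM concentration. Light output recorded by CCD imaging.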
# [10] = qHTS assay to identify small molecule agonists of the constitutive androstane receptor (CAR) signaling pathway - cell viability counter screen (AID 1224836); note: nearly all actives have a fitted effect of over 45% in size; note: potency is the fitted concentration of half-maximal effect; for viability change, negative = cytotoxic: series mostly up to about 92 µM
# Outline: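 Fluorescence from CellTiter-Fluor indicates live cells after 23 h exposure. The human hepatoma line expresses hCAR and a CYP2B6-2.2kb reporter. Incubation medium contains 0.75 uM PK11195 (final).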
# [11] = qHTS assay to identify small molecule antagonists of the constitutive androstane receptor (CAR) signaling pathway - cell viability counter screen (AID 1224837); note: nearly all actives have a fitted effect of over 45% in size; note: potency is the fitted concentration of half-maximal effect; for activity change, negative = cytotoxicity: series mostly up to about 92 µM
# Outline: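 Fluorescence from CellTiter-Fluor served as the viability signal. Human hepatoma HepG2 cells stably bearing hCAR and CYP2B6-2.2kb received compound plus CITCO (50 nM final) for 23 hr.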
# [12] = qHTS assay to identify small molecule antagonists of the estrogen related receptor signaling pathway with the pleiotropic PPARgamma coactivator (PGC) from Tox21 10K library - cell viability counter screen (AID 1224840; active = well fitted cell-killing curve with a large enough effect in the repeat runs, not every such curve was filed as active; note: nearly all actives have a fitted effect of over 40% in size; note: potency is the fitted concentration of half-maximal effect)
# Outline: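 Compounds in DMSO, alongside positive and negative controls, were pinned onto PGC/ERR cells (2,000 per well). Exposure lasted 17.5 hours at 37 C, followed by a 30-minute CellTiter-Fluor incubation and fluorescence reading.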
# [13] = qHTS assay to identify small molecule agonists of the estrogen related receptor signaling pathway with the pleiotropic PPARgamma coactivator (PGC) from Tox21 10K library (AID 1224842); note: nearly all actives have a fitted effect of over 15% in size
# Outline: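 PGC/ERR reporter cell line, 2,000 cells per well, incubated 6 h at 37 C before 23 nL compound in DMSO was added. After 18 h at 37 C, One-Glo luminescence read following 30 min at room temperature.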
# [14] = qHTS assay to identify small molecule agonists of the hypoxia (HIF-1) signaling pathway - cell viability counter screen (AID 1224844; calls by dose curve; note: nearly all actives have a fitted effect of over 50% in size; note: potency is the fitted concentration of half-maximal effect)
# Outline: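 Luminescent ATP content (CellTiter-Glo, 30 min, room temperature) served as the viability measure in HRE-bla ME-180 cells exposed to compounds for 17 hrs in low-serum medium (0.5% dialyzed FBS).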
# [15] = target: Nuclear receptor subfamily 1 group I member 3 (Homo sapiens) (UniProt Q14994); assay: qHTS assay to identify small molecule antagonists of the constitutive androstane receptor (CAR) signaling pathway (AID 1224838);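 note: HepG2 cells stably expressing hCAR with CYP2B6 luciferase reporter stimulated by CITCO; nearly all actives have a fitted effect of over 40% in size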; note: potency is the fitted concentration of half-maximal effect
# Sequence of Nuclear receptor subfamily 1 group I member 3 (Homo sapiens) (Q14994 whole entry, looked up): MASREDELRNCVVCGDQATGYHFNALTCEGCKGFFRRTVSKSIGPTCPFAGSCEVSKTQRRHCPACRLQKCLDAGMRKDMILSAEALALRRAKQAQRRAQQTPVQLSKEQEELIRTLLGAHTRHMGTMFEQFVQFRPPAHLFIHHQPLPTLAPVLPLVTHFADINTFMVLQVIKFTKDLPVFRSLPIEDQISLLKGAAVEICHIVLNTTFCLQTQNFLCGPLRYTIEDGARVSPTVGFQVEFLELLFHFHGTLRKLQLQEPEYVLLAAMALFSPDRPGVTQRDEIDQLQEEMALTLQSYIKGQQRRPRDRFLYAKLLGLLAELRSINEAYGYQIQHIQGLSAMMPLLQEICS
# Outline: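 Quantitative HTS in double-stable HepG2-CYP2B6-hCAR cells. After 4 h plating, cells get compound (15 concentrations) and CITCO at 50 nM final, incubate 24 h at 37 C, then ONE-Glo luminescence is read.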
# [16] = target: Nuclear receptor subfamily 1 group I member 3 (Homo sapiens) (UniProt Q14994); assay: qHTS assay to identify small molecule agonists of the constitutive androstane receptor (CAR) signaling pathway (AID 1224839); note: nearly all actives have a fitted effect of over 15% in size; note: potency is the fitted concentration of half-maximal effect;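 for activation: HepG2 cells stably carrying human CAR and a CYP2B6 luciferase reporter; series mostly up to about 92 µM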
# Outline: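 Stable hCAR/CYP2B6-2.2kb HepG2 line in DMEM with 10% FBS; compounds (15 concentrations) and 0.75 uM PK11195 final, 24 h at 37 C/5% CO2, then ONE-Glo luminescence after 30 min.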
# [17] = target: Thyrotropin receptor (Homo sapiens) (UniProt P16473); assay: qHTS assay to identify small molecule agonists of the thyroid stimulating hormone receptor (TSHR) signaling pathway (AID 1224843; calls by dose curve; note: nearly all actives have a fitted effect of over 45% in size)
# Sequence of Thyrotropin receptor (Homo sapiens) (P16473 whole entry, looked up): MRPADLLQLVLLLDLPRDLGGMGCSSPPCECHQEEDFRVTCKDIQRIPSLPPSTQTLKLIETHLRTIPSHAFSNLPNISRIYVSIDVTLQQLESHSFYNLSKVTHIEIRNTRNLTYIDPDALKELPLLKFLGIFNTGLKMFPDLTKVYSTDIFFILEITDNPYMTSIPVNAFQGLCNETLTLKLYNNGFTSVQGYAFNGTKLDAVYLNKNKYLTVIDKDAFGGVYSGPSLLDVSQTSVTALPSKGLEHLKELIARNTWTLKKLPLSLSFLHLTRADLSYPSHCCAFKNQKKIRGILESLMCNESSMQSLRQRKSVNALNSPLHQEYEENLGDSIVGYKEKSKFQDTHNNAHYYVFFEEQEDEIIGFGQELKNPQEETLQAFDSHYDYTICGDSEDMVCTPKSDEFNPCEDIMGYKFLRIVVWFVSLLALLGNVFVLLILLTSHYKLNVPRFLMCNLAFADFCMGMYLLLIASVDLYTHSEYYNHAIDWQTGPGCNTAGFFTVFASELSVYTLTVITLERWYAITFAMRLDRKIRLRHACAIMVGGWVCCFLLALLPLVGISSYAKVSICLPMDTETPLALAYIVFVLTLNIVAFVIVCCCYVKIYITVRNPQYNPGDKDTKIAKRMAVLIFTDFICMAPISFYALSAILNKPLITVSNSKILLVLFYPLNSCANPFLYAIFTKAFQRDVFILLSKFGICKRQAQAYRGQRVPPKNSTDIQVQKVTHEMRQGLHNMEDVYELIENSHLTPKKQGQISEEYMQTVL
# Outline: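 TSHR-HEK293 cells in agonist mode, 30 min room-temperature step, then cAMP measured by competitive HTRF (cAMP-d2 with anti-cAMP cryptate) after 1 h at room temperature. Tested at 15 concentrations in triplicate.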
# [18] = qHTS assay to identify small molecule agonists of the RXR signaling pathway - cell viability counter screen (AID 1159529);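 note: HEK 293T cells carrying an RXR-alpha UAS beta-lactamase reporter; series mostly up to about 77 µM; nearly all actives have a fitted effect of over 50% in size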
# Outline: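 Tox21 10K compounds were tested for cytotoxicity against GeneBLAzer RXR-alpha HEK 293T cells grown in 2% charcoal-stripped FBS. Exposure lasted 16 hr at 37 C, 5% CO2; viability read by CellTiter-Glo luminescence.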
# [19] = qHTS assay to identify small molecule antagonists of the estrogen related receptor signaling pathway with the pleiotropic PPARgamma coactivator (PGC) from Tox21 10K library (AID 1224841; call rule not given here)
# Outline: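 Compound exposure ran 18 hours at 37 C in PGC/ERR cells (2,000/well) that had first rested 6 hours in a 37 C/5% CO2 incubator. Luciferase activity was then detected with One-Glo after a 30-minute room-temperature step.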
structure (smiles),measurement,setting,value
OCc1cc(C(O)CNCCCCCCOCCCCc2ccccc2)ccc1O (stereo not given),Potency,[1],inactive
same,Potency,[2],inactive
same,Potency,[3],inactive
same,outcome,[4],inactive
same,Potency,[5],inactive
same,outcome,[6],inactive
same,outcome,[7],inactive
same,Potency,[8],10.6 µM (active)
same,Potency,[9],inactive
same,Potency,[10],10.6 µM (active)
same,Potency,[11],13.3 µM (active)
same,Potency,[12],inactive
same,Potency,[13],inactive
same,Potency,[14],inactive
C/C=C/C(=O)CC,"activity change, negative = cytotoxicity",[1],-1.29% [at 19 µM]
same,"activity, negative = inhibition",[2],130% [at 19 µM]
same,"viability change, negative = cytotoxic",[8],3.2% [at 19 µM]
same,"viability change, negative = cytotoxic",[10],4.38% [at 19 µM]
same,"activity change, negative = cytotoxicity",[11],0.0894% [at 19 µM]
same,"activity, negative = inhibition",[15],-5.29% [at 19 µM]
same,Potency,[16],inactive
same,"viability change, negative = cytotoxic",[12],7.3% [at 19 µM]
same,activation,[17],-10.5% [at 19 µM]
same,"activity change, negative = cytotoxicity",[14],-6.33% [at 15.8 µM]
Cc1oc2c(NC(=O)c3c(Cl)cccc3Cl)cccc2c1C(C)(C)O,Potency,[1],inactive
same,Potency,[2],inactive
same,Potency,[3],inactive
same,Potency,[8],43.3 µM (active)
same,Potency,[9],inactive
same,Potency,[10],inactive
same,Potency,[11],inactive
same,Potency,[15],5.45 µM (active)
same,Potency,[16],inactive
same,Potency,[13],inactive
same,Potency,[14],inactive
CN1Cc2cc(C(=O)N3CCC(C4CCNCC4)CC3)ccc2NC(CC(=O)O)C1=O (stereo not given),Potency,[18],inactive
same,Potency,[8],inactive
same,Potency,[9],inactive
same,Potency,[10],inactive
same,Potency,[11],inactive
same,Potency,[15],inactive
same,Potency,[16],inactive
same,Potency,[12],inactive
same,Potency,[13],inactive
same,Potency,[17],inactive
same,Potency,[14],inactive
CC(C)=CCC/C(C)=C/CC/C(C)=C/CO,Potency,[1],inactive
same,Potency,[2],68.6 µM (active)
same,Potency,[8],inactive
same,Potency,[9],inactive
same,Potency,[10],inactive
same,Potency,[11],inactive
same,Potency,[15],inactive
same,Potency,[12],inactive
same,Potency,[17],inactive
same,Potency,[14],inactive
Nc1ccc(N)c2c1C(=O)c1ccccc1C2=O,Potency,[1],30.6 µM (active)
same,Potency,[2],inactive
same,Potency,[8],15.4 µM (active)
same,Potency,[9],17.8 µM (active)
same,Potency,[10],17.2 µM (active)
same,Potency,[11],15.4 µM (active)
same,Potency,[16],inactive
same,Potency,[12],19.3 µM (active)
same,Potency,[19],24.3 µM (active)
same,Potency,[13],inactive
same,Potency,[14],inactive
Nc1ncn([C@H]2C[C@H](O)[C@@H](CO)O2)c(=O)n1,Potency,[18],inactive
same,Potency,[8],inactive
same,Potency,[10],inactive
same,Potency,[11],inactive
same,Potency,[15],inactive
same,Potency,[16],inactive
same,Potency,[12],inactive
same,Potency,[14],inactive
CCOC(=O)NCCOc1ccc(Oc2ccccc2)cc1,Potency,[1],inactive
same,Potency,[2],inactive
same,Potency,[9],31.7 µM (active)
same,Potency,[10],inactive
same,Potency,[11],inactive
same,Potency,[15],inactive
same,Potency,[16],48.6 µM (active)
same,Potency,[12],inactive
same,Potency,[14],inactive
CCN(CC)CCOC(=O)C(Cc1cccc2ccccc12)CC1CCCO1 (stereo not given),Potency,[1],inactive
same,Potency,[2],inactive
same,Potency,[9],inactive
same,Potency,[10],inactive
same,Potency,[11],inactive
same,Potency,[15],inactive
same,Potency,[16],inactive
same,Potency,[12],inactive
same,Potency,[14],inactive
Cn1c(=O)cc(Oc2ccc(F)cc2F)c2cnc(NCC(C)(C)O)nc21,Potency,[18],inactive
same,Potency,[9],inactive
same,Potency,[10],inactive
same,Potency,[11],inactive
same,Potency,[15],inactive
same,Potency,[16],inactive
same,Potency,[12],inactive
same,Potency,[19],34.4 µM (active)
same,Potency,[14],inactive
C#C[C@]1(O)CC[C@H]2[C@@H]3CCc4cc(OC5CCCC5)ccc4[C@H]3CC[C@@]21C,Potency,[1],inactive
same,Potency,[2],inactive
same,Potency,[3],inactive
same,Potency,[8],inactive
same,Potency,[9],inactive
same,Potency,[10],inactive
same,Potency,[12],inactive
same,Potency,[14],15.1 µM (active)
